Measurements published in PubChem BioAssay (EPA / NIEHS).
Where “and” joins values, the source holds several entries; their conditions need not be identical. Identical values can stand only once. Where a structure was tested more than once in an assay, its records may differ in their call. Calls of active or inactive are those of the source. Rule for the calls: active = hit-call score of the fitted dose curve at least 0.9, where 1 is the maximum; inactive = score below 0.9.

Assays:
[1] = BSK_hDFCGF_SRB: Viability Assessment in the BioMAP Diversity Plus: hDFCGF Assay (AID 2283061); details: primary human foreskin fibroblasts;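 note: cells exposed to compound for 24 h before the read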
Outline: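 Human foreskin fibroblasts in 96-well plates were treated 24 h. Total protein was measured by 0.1% SRB staining after 10% TCA fixation, read at 560 nm. Data were fitted bidirectionally against DMSO.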

[2] = read-out: TIMP metallopeptidase inhibitor 1 (TIMP1), TIMP1 (gene 7076); test: BSK_hDFCGF_TIMP1: BioMAP Diversity Plus: hDFCGF Assay for TIMP metallopeptidase inhibitor 1 (TIMP1) Biomarker Activity (AID 2283062); details: primary human foreskin fibroblasts; actives raise or lower the signal
Outline: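 Human foreskin fibroblast primary cultures dosed for 24 h; secreted/surface TIMP-1 quantified by ELISA. Bidirectional curve fitting against DMSO baseline; cytotoxicity tracked in parallel cultures by SRB total-protein staining.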

[3] = read-out: Matrix Metallopeptidase 1 (MMP1), MMP1 (gene 4312); test: BSK_hDFCGF_MMP1: BioMAP Diversity Plus: hDFCGF Assay for Matrix Metallopeptidase 1 (MMP1) Biomarker Activity (AID 2283064); details: primary human foreskin fibroblasts; actives raise or lower the signal
Outline: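 hDFCGF primary fibroblasts (human foreskin); chemical added; 24 h; MMP1 by ELISA; bidirectional fit vs DMSO.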

[4] = read-out: Vascular cell adhesion molecule 1 (VCAM1), VCAM1 (gene 7412); test: BSK_hDFCGF_VCAM1: BioMAP Diversity Plus: hDFCGF Assay for Vascular cell adhesion molecule 1 (VCAM1) Biomarker Activity (AID 2283065); details: primary human foreskin fibroblasts; actives raise or lower the signal;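 for AC50: VCAM-1 protein level quantified by ELISA after 24 h chemical exposure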
Outline: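 Human foreskin fibroblast primary cells dosed with chemical, VCAM-1 measured by ELISA at 24 h. Bidirectional curve fitting relative to DMSO as negative control/baseline.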

[5] = read-out: Plasminogen activator inhibitor-1 (PAI1), SERPINE1 (gene 5054); test: BSK_hDFCGF_PAI1: BioMAP Diversity Plus: hDFCGF Assay for Plasminogen activator inhibitor-1 (PAI1) Biomarker Activity (AID 2283066); details: primary human foreskin fibroblasts; actives raise or lower the signal
Outline: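 Human foreskin fibroblast primary cells, 24 h chemical exposure; PAI-1 measured by ELISA. Bidirectional fitting relative to DMSO; parallel cultures stained with SRB for total protein to flag overt cytotoxicity.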

[6] = read-out: Intercellular Adhesion Molecule 1 (ICAM1), ICAM1 (gene 3383); test: BSK_KF3CT_ICAM1: BioMAP Diversity Plus: KF3CT Assay for Intercellular Adhesion Molecule 1 (ICAM1) Biomarker Activity (AID 2283067); details: primary human keratinocytes with fibroblasts; actives raise or lower the signal
Outline: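 Human keratinocyte–foreskin fibroblast co-culture was treated for 24 h. Cell-surface ICAM-1 was quantified by ELISA, fitted bidirectionally relative to DMSO. Cytotoxicity was checked in parallel cultures by SRB total-protein staining.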

[7] = read-out: Interferon-gamma inducible Protein 10 (IP10), CXCL10 (gene 3627); test: BSK_KF3CT_IP10: BioMAP Diversity Plus: KF3CT Assay for Interferon-gamma inducible Protein 10 (IP10) Biomarker Activity (AID 2283068); details: primary human keratinocytes with fibroblasts; actives raise or lower the signal
Outline: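 KF3CT co-culture (keratinocytes + foreskin fibroblasts), 24 h compound, IP-10 by ELISA; bidirectional fit vs DMSO baseline.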

[8] = BSK_KF3CT_SRB: Viability Assessment in the BioMAP Diversity Plus: KF3CT Assay (AID 2283069); details: primary human keratinocytes with fibroblasts;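 note: total protein by sulforhodamine B staining as a cytotoxicity measure; read 24 h after compound addition; fitted for both signal gain and loss against DMSO baseline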
Outline: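 Keratinocytes co-cultured with foreskin fibroblasts (human primary); chemical added, 24 h; fix 10% TCA, stain 0.1% SRB, A560. Bidirectional fit vs DMSO.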

[9] = read-out: Interleukin-1 alpha (IL1a), IL1A (gene 3552); test: BSK_KF3CT_IL1a: BioMAP Diversity Plus: KF3CT Assay for Interleukin-1 alpha (IL1a) Biomarker Activity (AID 2283070); details: primary human keratinocytes with fibroblasts; actives raise or lower the signal
Outline: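 Chemicals were dosed onto co-cultured human keratinocytes and foreskin fibroblasts, IL-1a was quantified by ELISA at 24 h, and activity was fitted in both directions relative to DMSO controls.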

[10] = read-out: TIMP metallopeptidase inhibitor 2 (TIMP2), TIMP2 (gene 7077); test: BSK_KF3CT_TIMP2: BioMAP Diversity Plus: KF3CT Assay for TIMP metallopeptidase inhibitor 2 (TIMP2) Biomarker Activity (AID 2283071); details: primary human keratinocytes with fibroblasts; actives raise or lower the signal
Outline: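 Co-culture of human primary keratinocytes and foreskin fibroblasts, measured 24 h after chemical dosing. TIMP-2 quantified by ELISA and fitted in both directions relative to DMSO. Cytotoxicity checked in parallel cultures by SRB total-protein staining.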

[11] = read-out: Transforming growth factor beta 1 (TGFb1), TGFB1 (gene 7040); test: BSK_KF3CT_TGFb1: BioMAP Diversity Plus: KF3CT Assay for Transforming growth factor beta 1 (TGFb1) Biomarker Activity (AID 2283072); details: primary human keratinocytes with fibroblasts; actives raise or lower the signal
Outline: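 Human keratinocyte/foreskin fibroblast co-culture; TGF-b1 measured by ELISA 24 h after dosing, fitted bidirectionally versus DMSO. Cytotoxicity checked in parallel cultures by total protein (SRB staining, 560 nm).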

[12] = read-out: C-C motif chemokine 2 (Homo sapiens) (UniProt P13500); test: BSK_KF3CT_MCP1: BioMAP Diversity Plus: KF3CT Assay for Monocyte Chemoattractant Protein 1 (MCP1/CCL2) Biomarker Activity (AID 2283073); details: primary human keratinocytes with fibroblasts; actives raise or lower the signal
Outline: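 Human keratinocyte–foreskin fibroblast co-culture; MCP-1 measured by ELISA 24 h after dosing. Bidirectional fit vs DMSO; cytotoxicity tracked by SRB total protein in parallel cultures.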

[13] = read-out: Matrix Metallopeptidase 9 (MMP9), MMP9 (gene 4318); test: BSK_KF3CT_MMP9: BioMAP Diversity Plus: KF3CT Assay for Matrix Metallopeptidase 9 (MMP9) Biomarker Activity (AID 2283074); details: primary human keratinocytes with fibroblasts; actives raise or lower the signal;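 for AC50: MMP9 protein level quantified by ELISA in the co-culture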
Outline: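 Human keratinocyte/foreskin fibroblast co-culture; compound added; 24 h; MMP-9 by ELISA; bidirectional fit vs DMSO baseline.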

[14] = read-out: urokinase plasminogen activator (uPA), PLAU (gene 5328); test: BSK_KF3CT_uPA: BioMAP Diversity Plus: KF3CT Assay for urokinase plasminogen activator (uPA) Biomarker Activity (AID 2283075); details: primary human keratinocytes with fibroblasts; actives raise or lower the signal
Outline: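 ELISA readout of uPA, analyzed for signal gain or loss relative to DMSO, from a human primary keratinocyte–foreskin fibroblast co-culture measured 24 h after chemical treatment.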

CD40, CD40 (gene 958) = test: BSK_LPS_CD40: BioMAP Diversity Plus: LPS Assay for CD40 Biomarker Activity (AID 2283076); details: primary human HUVEC with PBMC; actives raise or lower the signal
Outline: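 HUVEC plus PBMC co-culture stimulated with LPS; CD40 quantified by ELISA 24 h after compound dosing. Fitting was bidirectional relative to DMSO. SRB staining of parallel cultures flagged overt cytotoxicity.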

[15] = read-out: E-selectin (Homo sapiens) (UniProt P16581); test: BSK_LPS_Eselectin: BioMAP Diversity Plus: LPS Assay for Eselectin Biomarker Activity (AID 2283077); details: primary human HUVEC with PBMC; actives raise or lower the signal
Outline: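 Human umbilical vein endothelial cells co-cultured with PBMC under LPS stimulation; cell-surface E-selectin measured by ELISA 24 h after dosing. Change in either direction versus DMSO, with SRB total-protein staining in parallel cultures for cytotoxicity.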

[16] = read-out: Interleukin-8 (IL8), CXCL8 (gene 3576); test: BSK_LPS_IL8: BioMAP Diversity Plus: LPS Assay for Interleukin-8 (IL8) Biomarker Activity (AID 2283078); details: primary human HUVEC with PBMC; actives raise or lower the signal
Outline: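 Human umbilical vein endothelial cells co-cultured with PBMC, LPS-stimulated, exposed to compound for 24 h. IL-8 quantified by ELISA; fitted in both directions against DMSO, with SRB total-protein staining of parallel cultures for cytotoxicity.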

[17] = BSK_LPS_SRB: Viability Assessment in the BioMAP Diversity Plus: LPS Assay (AID 2283079); details: primary human HUVEC with PBMC;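 note: total protein by sulforhodamine B absorbance as a cytotoxicity measure; measured one day after compound addition; fitted in both directions against DMSO so loss or gain of signal counts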
Outline: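 Co-culture of human umbilical vein endothelial cells and PBMC, read 24 h after dosing. Total protein by 0.1% SRB staining after 10% TCA fixation, absorbance at 560 nm; bidirectional fit against DMSO.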

[18] = read-out: Monokine induced gamma interferon (MIG), CXCL9 (gene 4283); test: BSK_hDFCGF_MIG: BioMAP Diversity Plus: hDFCGF Assay for Monokine induced gamma interferon (MIG) Biomarker Activity (AID 2283063); details: primary human foreskin fibroblasts; actives raise or lower the signal
Outline: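 MIG/CXCL9 measured by ELISA 24 h after dosing primary human skin fibroblasts. Activity fitted in both directions against DMSO controls. Cytotoxicity was checked in parallel cultures by SRB staining read at 560 nm.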

Sequence of E-selectin (Homo sapiens) (P16581 whole entry, looked up): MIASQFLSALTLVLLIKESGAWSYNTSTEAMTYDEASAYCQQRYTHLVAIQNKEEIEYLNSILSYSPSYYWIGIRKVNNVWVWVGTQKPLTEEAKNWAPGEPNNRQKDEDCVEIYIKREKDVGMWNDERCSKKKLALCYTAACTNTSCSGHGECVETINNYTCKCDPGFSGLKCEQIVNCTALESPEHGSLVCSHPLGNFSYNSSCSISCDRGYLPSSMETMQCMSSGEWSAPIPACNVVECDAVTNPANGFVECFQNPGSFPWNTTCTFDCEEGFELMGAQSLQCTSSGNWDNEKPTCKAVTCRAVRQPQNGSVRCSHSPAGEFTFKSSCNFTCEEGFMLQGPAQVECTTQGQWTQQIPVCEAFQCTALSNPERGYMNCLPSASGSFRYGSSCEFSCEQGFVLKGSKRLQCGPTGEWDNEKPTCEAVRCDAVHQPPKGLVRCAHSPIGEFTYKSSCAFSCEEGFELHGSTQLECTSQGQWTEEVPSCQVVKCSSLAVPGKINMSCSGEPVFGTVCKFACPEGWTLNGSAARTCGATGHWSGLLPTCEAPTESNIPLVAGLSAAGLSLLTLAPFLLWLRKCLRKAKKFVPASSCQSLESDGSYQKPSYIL

CCCCCCCCCCCC(C)=O
outcome [1]: inactive
outcome [2]: inactive
outcome [3]: inactive
outcome [4]: inactive
outcome [5]: inactive
outcome [6]: inactive
outcome [7]: inactive
outcome [8]: inactive
outcome [9]: inactive
AC50 [10]: 3.97 µM (active)
outcome [11]: inactive
AC50 [12]: 31.5 µM (active)
outcome [13]: inactive
outcome [14]: inactive
AC50 (CD40, CD40 (gene 958)): 31.3 µM (active)
AC50 [15]: 23.9 µM (active)
outcome [16]: inactive
outcome [17]: inactive

Oc1c(Cl)cc(Cl)c(Cl)c1Cl
AC50 [1]: 28.7 µM (active)
AC50 [2]: 32.1 µM (active)
outcome [3]: inactive
AC50 [4]: 23.3 µM (active)
AC50 [5]: 24.6 µM (active)
AC50 [6]: 20 µM (active)
AC50 [7]: 20 µM (active)
outcome [8]: inactive
outcome [9]: inactive
AC50 [10]: 11.4 µM (active)
AC50 [11]: 20 µM (active)
AC50 [12]: 20 µM (active)
AC50 [13]: 20 µM (active)
outcome [14]: inactive
AC50 (CD40, CD40 (gene 958)): 20 µM (active)
AC50 [15]: 30.7 µM (active)
outcome [16]: inactive
AC50 [17]: 20 µM (active)

CCCCCCCCCCCC(=O)N(C)CC(=O)O
outcome [1]: inactive
outcome [2]: inactive
outcome [3]: inactive
outcome [4]: inactive
outcome [5]: inactive
outcome [6]: inactive
outcome [7]: inactive
outcome [8]: inactive
outcome [9]: inactive
outcome [10]: inactive
outcome [12]: inactive
outcome [13]: inactive
outcome [14]: inactive
outcome (CD40, CD40 (gene 958)): inactive
outcome [15]: inactive
outcome [16]: inactive
outcome [17]: inactive

O=C1CCCCCCCCCCCN1
outcome [1]: inactive
outcome [2]: inactive
outcome [3]: inactive
outcome [4]: inactive
outcome [5]: inactive
outcome [6]: inactive
outcome [7]: inactive
outcome [8]: inactive
outcome [9]: inactive
outcome [10]: inactive
outcome [11]: inactive
outcome [12]: inactive
outcome [13]: inactive
outcome [14]: inactive
outcome (CD40, CD40 (gene 958)): inactive
outcome [15]: inactive
outcome [16]: inactive
outcome [17]: inactive

C=CC(=O)OCC(C)OCC(C)OCC(C)OC(=O)C=C (stereo not given)
AC50 [1]: 6.59 µM (active)
AC50 [2]: 11 µM (active)
AC50 [18]: 11.3 µM (active)
AC50 [3]: 27.5 µM (active)
AC50 [4]: 8.28 µM (active)
AC50 [5]: 6.86 µM (active)
AC50 [6]: 18.1 µM (active)
AC50 [7]: 28.1 µM (active)
AC50 [8]: 31.9 µM (active)
AC50 [9]: 20 µM (active)
outcome [10]: inactive
outcome [11]: inactive
AC50 [12]: 10.4 µM (active)
AC50 [13]: 14.7 µM (active)
AC50 [14]: 20 µM (active)
AC50 (CD40, CD40 (gene 958)): 6.73 µM (active)
AC50 [15]: 9.34 µM (active)
AC50 [16]: 11.9 µM (active)
AC50 [17]: 22.9 µM (active)

CCC1(C)C(=O)N(Cl)C(=O)N1Cl (stereo not given)
outcome [1]: inactive
outcome [2]: inactive
outcome [18]: inactive
outcome [3]: inactive
outcome [4]: inactive
outcome [5]: inactive
outcome [6]: inactive
outcome [7]: inactive
outcome [8]: inactive
outcome [9]: inactive
outcome [10]: inactive
outcome [11]: inactive
outcome [12]: inactive
outcome [13]: inactive
outcome [14]: inactive
outcome (CD40, CD40 (gene 958)): inactive
outcome [15]: inactive
outcome [16]: inactive
outcome [17]: inactive

COc1ccc(C(=O)/C(Br)=C\C(=O)O)cc1
AC50 [1]: 29.4 µM (active)
AC50 [2]: 28.6 µM (active) and 20 µM (active)
AC50 [3]: 33.5 µM (active) and 30.7 µM (active)
AC50 [4]: 14.7 µM (active) and 7.59 µM (active)
AC50 [5]: 28.9 µM (active)
outcome [5]: inactive
AC50 [6]: 20 µM (active)
AC50 [7]: 30.6 µM (active) and 30.2 µM (active)
AC50 [8]: 32 µM (active)
outcome [8]: inactive
AC50 [9]: 20 µM (active) and 24.8 µM (active)
AC50 [10]: 20 µM (active)
AC50 [11]: 20 µM (active) and 6.52 µM (active)
AC50 [12]: 33 µM (active) and 35 µM (active)
AC50 [13]: 25.6 µM (active) and 23.3 µM (active)
AC50 [14]: 31.7 µM (active)
outcome [14]: inactive
AC50 (CD40, CD40 (gene 958)): 10.2 µM (active) and 16 µM (active)
AC50 [15]: 25.3 µM (active) and 30.3 µM (active)
AC50 [16]: 20 µM (active)
AC50 [17]: 27.9 µM (active) and 31 µM (active)
